Screening data: PubChem BioAssay, several laboratories
Only some compounds are listed: those with a hit (about 5.3% of all), similar ones and a draw of the others.
HIF activator = HIF pathway transcriptional activation; U2OS HRE-luciferase reporter, luminescence; normalized: DMSO 0%, desferrioxamine 100%; activation, % at 7.5 µM (by protocol); hit rate 0.32% among 300,000; AID 1910;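 active = mean activation of at least 10% of the iron chelator positive control signal, with at least half of replicates also reaching 10%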
M18AAP inhibitor = blocks P. falciparum M18 aspartyl aminopeptidase. hit rate 1.2% among 290,000. AID 1822. inhibition, % at 7.35 µM. recombinant PfM18AAP, H-Glu-NHMec fluorogenic cleavage;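 active = inhibition above the campaign mean inhibition over all tested compounds plus 3 SD, cut at about 28% in these data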
ALR H2O2 inh = human ALR oxidase inhibition via reduced H2O2; hit rate 3.8% among 290,000; inhibition, % (test concentration not listed); P55789; AID 485317; purified ALR, DTT oxidation, H2O2 HRP-luminol luminescence;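 active = mean replicate inhibition above about 79%, with every replicate also reaching it, limit read from the data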
Target sequence (P55789 whole entry, looked up): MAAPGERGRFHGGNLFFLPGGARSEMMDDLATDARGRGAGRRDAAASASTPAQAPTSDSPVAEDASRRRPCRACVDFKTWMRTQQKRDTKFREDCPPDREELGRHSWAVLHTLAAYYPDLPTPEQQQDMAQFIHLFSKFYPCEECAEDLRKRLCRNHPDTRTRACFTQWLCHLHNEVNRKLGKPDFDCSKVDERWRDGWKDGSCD
SUMO Mot1 rescue = inhibitors of SUMOylation pathway: yeast Mot1-301 growth rescue; hit rate 1% among 320,000; growth rescue, % at 18.8 µM; S. cerevisiae Mot1-301 growth rescue, ATP luminescence, 38.5C; percent above DMSO median, 100 means doubled;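 active = every valid replicate shows activation above 250% relative to neutral control wells; inactive = the rest, any valid replicate at or below 250%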
Large screens that a line does not name were inactive.

Cc1cc(C(=O)N/N=C/c2ccc3c(c2)OCO3)c(C)o1	ALR H2O2 inh 95
O=C(/C=N/NC(=O)c1ccccc1Br)c1ccccc1	none
COc1ccc(NC2CCCN(C(=O)CN3C(=O)c4ccccc4C3=O)C2)cc1OC (configuration not stated)	ALR H2O2 inh 98
CCCCCCN1C=CC=C/C1=C/C=C(C#N)C#N	HIF activator inconclusive, ALR H2O2 inh 87
c1ccc(C2CNCCc3ccccc32)cc1 (configuration not stated)	none
O=C(NC1CCCC1)c1ccc(CSc2nc3ccncc3n2Cc2ccc(F)cc2)cc1	ALR H2O2 inh 98.9
CCc1n[nH]c(=S)n1/N=C/c1ccc(-c2ccc(Br)cc2)o1	HIF activator 21.6 (no result: M18AAP inhibitor)
COc1ccc(C2NC(=S)NC3=C2CCCC3=C2SCCS2)cc1 (configuration not stated)	HIF activator 235
Cc1cc(=O)[nH]c(N/N=C/c2c[nH]c3ccccc23)n1	ALR H2O2 inh 92
Cc1ccc(NC(=O)CSc2nncs2)cc1Cl	ALR H2O2 inh 99 (no result: HIF activator, M18AAP inhibitor)
CCSc1nnc(NC(=O)CSc2nnc(CNC(=O)c3cc(OC)c(OC)c(OC)c3)o2)s1	none
Cc1nnc(SCC(=O)c2ccc(Br)cc2)s1	none
COc1cc(C=NNC(=O)c2ccc(NS(=O)(=O)c3cccs3)cc2)cc(Br)c1O	ALR H2O2 inh 78 (no result: HIF activator, M18AAP inhibitor)
CCCn1c(SCC(=O)c2ccc3c(c2)NC(=O)CO3)nc2ccccc21	ALR H2O2 inh 99
CCc1ccccc1NC(=O)N1CCCC(CCC(=O)N(C)CCc2ccccn2)C1 (configuration not stated)	none
COc1cc(/C=C2/C(=O)NN(c3ccc(Cl)cc3)C2=O)ccc1OC(=O)c1ccco1	none
COc1cnc(SCc2ccc(Cl)cc2Cl)nc1Cl	ALR H2O2 inh 98
Cn1cccc1/C=N/n1c(-c2ccccc2)n[nH]c1=S	none
O=C(NCCN1CCN(c2ccccc2)CC1)C1(S(=O)(=O)c2ccc(Cl)cc2)CC1	ALR H2O2 inh 99 (no result: HIF activator)
CC(C)CCn1cnc2c(oc3nc4c(cc32)CCCC4)c1=O	none
Cc1nnc(SCC(=O)Nc2nccs2)n(N)c1=O	none
Cc1nn(Cc2ccc(Cl)cc2Cl)c(C)c1NC(=O)CCl	ALR H2O2 inh 90.3
Cc1ccc(C(=O)Nc2ccccc2C(=O)O)cc1S(=O)(=O)Nc1ccc(Br)cc1	ALR H2O2 inh 98.3 (no result: M18AAP inhibitor)
O=C(Cn1c(=O)c2cccn2c2ccccc21)NCCc1ccccc1	none
Cc1ccc(S(=O)(=O)NC2CCCC(C(=O)O)C2)cc1 (configuration not stated)	none
Cn1cnnc1SCC(=O)Nc1cc(S(=O)(=O)N2CCCCC2)ccc1Cl	none (no result: SUMO Mot1 rescue)
CCN(c1ccc(NC(=O)COC(=O)CCC(=O)c2ccc(F)cc2)cc1)C(C)C	ALR H2O2 inh 93.2
CC(C)COc1cccc(C(=O)N(C)CC(=O)Nc2cccc3ccccc23)c1	none (no result: HIF activator, M18AAP inhibitor)
O=C(CC(SCc1ccco1)c1ccc(O)cc1)c1cccs1 (configuration not stated)	ALR H2O2 inh 95.6, SUMO Mot1 rescue 600.5
O=c1c2ccccc2nc(N/N=C/c2c(O)ccc3ccccc23)n1O	HIF activator 15.1, M18AAP inhibitor 30.4
CCOc1ccc(-c2noc(CCC(=O)NCC3CCCO3)n2)cc1OC (configuration not stated)	none
O=C(C1CCCCC1)N1CCN=C1SCc1cccnc1	ALR H2O2 inh 100 (no result: HIF activator)
COc1ccc(-c2csc(NC(C)=O)n2)cc1OC	none
O=C(Nc1cccn(Cc2c(F)cccc2Cl)c1=O)NC1CCCCC1	M18AAP inhibitor 28.3 (no result: ALR H2O2 inh)
Fc1ccc(N=Cc2ccc[nH]2)cc1	none
O=C(O)c1ccc(S(=O)(=O)Nc2ccc(O)c(Sc3nc4ccccc4s3)c2)cc1	ALR H2O2 inh 100
Cc1ccc(-n2c(SCC(=O)Nc3ccc4c5c(cccc35)CC4)nc(O)c(C)c2=O)cc1	ALR H2O2 inh 99
